LASV entry inh: inhibitors of Lassa virus binding or cell entry; Lassa virus pseudotype entry inhibition, cell reporter; Potency, µM (top dose mostly 37.9 µM), for inactives: at the highest dose activity change, negative = inhibition, hits mostly inhibitors; hit rate 1.2% among 300,000; AID 540256; calls by dose curve; tested in HEK293 cells; further: nearly all actives have a fitted effect of over 50% in size
Vaccinia Venus: inhibitors of vaccinia virus (Venus reporter); Potency, µM (top dose mostly 36.5 µM), without a hit: at the top dose activity change, negative = inhibition, usual class: inhibitors; AID 720580; Vaccinia virus Venus reporter expression, fluorescence; hit rate 0.46% among 330,000; calls by dose curve; tested in A549 cells; further: nearly all actives have a fitted effect of over 30% in size
Sm TGR inh: inhibitors of Schistosoma mansoni thioredoxin glutathione reductase. Potency, µM (highest dose often 114 µM), for the others: at the top dose activity change, negative = inhibition, most hits filed as inhibitors. hit rate 3% among 360,000. AID 485364. purified TGR, DTNB reduction, TNB absorbance 405 nm. Q962Y6; active means well fitted inhibition curve with a large enough effect; inconclusive means small, poorly fitted or top-dose-only effect; inactive means no such curve, though single readings can be large or run the other way; further: nearly all actives have a fitted effect of over 60% in size
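Kinetic colorimetric format: TGR-catalysed, NADPH-driven DTNB reduction monitored via TNB absorbance. Enzyme dispensed at 20 nM; compound exposure 15 min at room temperature before reaction start.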
MARV entry inh: blocks Marburg virus binding to or entry into cells; Marburg virus pseudotyped entry inhibition, cell reporter; Potency, µM (titrated, usually from 37.8 µM), for the others: at the highest dose activity change, negative = inhibition, hits mostly inhibitors; hit rate 1.8% among 300,000; calls by dose curve; tested in HEK293 cells
FMDV inh: antivirals against foot and mouth disease virus | Potency, µM (doses to about 57.9 µM), for the others: at the highest dose activity change, negative = inhibition, actives largely listed as inhibitors | hit rate 1.2% among 410,000 | FMDV antiviral cell-based qHTS | AID 1159524; calls by dose curve; tested in HEK293T cells; further: read-out not given here; nearly all actives have a fitted effect of over 45% in size
VACV mCherry inh: vaccinia inhibition (mCherry reporter); Vaccinia virus mCherry reporter infection, fluorescence; Potency, µM (top dose mostly 36.5 µM), inactives show top-dose activity change, negative = inhibition, usual class: inhibitors; hit rate 0.63% among 310,000; AID 720579; calls by dose curve; tested in A549 cells; further: nearly all actives have a fitted effect of over 35% in size
Starred values were filed as active, the others as inactive; i = inactive; u = inconclusive; x = no result shown; [ ] = remark or other dose. Sampled rows, rich in hits. Any-hit rate of the full collection: about 5.4%. On the % scale 0 is the no-effect control and ±100 the full control effect; potency means the concentration at half of the fitted maximal effect.

SMILES | LASV entry inh | Vaccinia Venus | Sm TGR inh | MARV entry inh | FMDV inh | VACV mCherry inh
Cc1cnc(-n2ncc(C(=O)N(CCO)C(C)C)c2-c2cccs2)nc1-c1ccc(F)cc1 | x | -16% | x | x | 22% | -18%
O=C(/C=C/c1ccccc1)NC(=S)NNC(=O)c1cccnc1 | 21% | x | -1% | 7% | 5% | x
COc1ccc(C(=O)[C@@H]2CCCCC2=O)cc1 | x | x | x | 24% | x | x
COC(=O)CC1=C(C(=O)OC)[C@H](c2ccc3c(c2Cl)OCO3)C(C#N)=C(N)O1 | x | x | x | 7% | x | x
CCOC(=O)c1cc(CC)sc1N1C(=O)CC(Sc2ccccc2C(=O)O)C1=O (configuration not stated) | -1%[46.1 µM] | -1% | 14µM* | 12%[46.1 µM] | -9% | -5%
CCN1C(=O)NC(c2ccccc2)C(C(=O)OC)=C1C (configuration not stated) | x | x | x | 7%[14.2 µM] | x | x
O=C(O)c1cccnc1SC1CC(=O)N(c2ccccc2)C1=O (configuration not stated) | x | -1%[7.34 µM] | 50µM* | x | -18% | -3%[7.34 µM]
Cc1cc(C(=O)N2CCN(c3cccc(Cl)c3)CC2)c(C)o1 | u | u | -17% | 6.3µM* | u | u
COc1ccc(C(CCNCc2ccc(N(C)C)cc2)c2ccccc2OC)cc1 (configuration not stated) | 16µM* | -26% | -8% | u | u | u
Cc1ccc(S(=O)(=O)NCc2ccc(C(=O)NCCN(Cc3ccccc3)C(C)C)cc2)cc1 | -29%[46.1 µM] | u | -23% | 11µM* | 0% | -25%
COc1ccc(-c2cc(-c3ccccc3)c(C#N)c(S(C)(=O)=O)n2)cc1 | u | -11% | -13% | u | 40µM* | i
CSc1cc(-c2ccncc2)nc(-c2ccc(Cl)cc2)c1 | 14% | -22% | 3% | 4.5µM* | -6% | u
Cc1cccc(N(Cc2cc3ccc(C)cc3[nH]c2=O)C(=O)c2ccco2)c1 | x | x | 4.5µM* | x | -17% | x
Cc1ccc(OCCCn2c(-c3ccc(Cl)cc3)nc3ccccc3c2=O)cc1C | -11%[46.1 µM] | 4% | -2% | -3%[46.1 µM] | -1% | -7%
Cc1cccc(/C=C2\Sc3ccc(C(=O)NCC4CCCO4)cc3N(C)C2=O)c1 (configuration not stated) | u | -25% | -3% | 7.1µM* | -25% | -6%
C=CCSc1nnc(-c2sc(-c3ccccc3)nc2C)n1C | 2% | x | -13% | 0% | 24% | x
O=C(NC(=S)Nc1ccc2c(c1)OCCO2)c1ccco1 | u | -12%[7.34 µM] | 16µM* | u | 23% | i[7.34 µM]
O=C(O)c1ccc(N/N=C/c2ccc3nccnc3c2)cc1 | x | x | 7% | x | 7.1µM* | x
CC(=O)c1ccc(NC(=O)c2noc(C(C)C)c2[N+](=O)[O-])cc1 | x | x | -33% | x | 41% | x
CC(C)CO/N=C1\C[C@@H](O)[C@@H](O)[C@@H]2[C@@H]3C(=O)N(C4CCCCC4)C(=O)[C@@H]3CC[C@H]12 | x | x | x | -20%[14.2 µM] | x | x
CCCn1nnc(NC(=S)NC(=O)Cc2ccccc2)n1 | 0%[46.1 µM] | u | -8% | -3%[46.1 µM] | 12% | 2.2µM*
CN(CC1CCOCC1)C(=O)CC1C(=O)NCCN1CC(c1ccccc1)c1ccccc1 (configuration not stated) | 10% | -11% | u | 16% | -20% | i
COc1cc(/C=C/C(=O)c2ccc([N+](=O)[O-])o2)ccc1O | x | u | 3.2µM* | x | u | u
COc1cc(C(=O)NC(C)C2CC3CCC2C3)cc(OC)c1OC (configuration not stated) | u | u | 7% | 0% | -12% | u
Cc1ccc(COc2ccccc2-c2cc(C(=O)N/N=C/c3cccnc3)[nH]n2)cc1 | 8.9µM* | -28%[7.34 µM] | 5% | u | u | u
SMILES | LASV entry inh | Vaccinia Venus | Sm TGR inh | MARV entry inh | FMDV inh | VACV mCherry inh
Cc1ccccc1OCc1nnc(SCc2cc(=O)c3cccc(F)c3[nH]2)n1C | -15%[46.1 µM] | -2% | 5% | x | -4% | 1%
O=C(Nc1ccc(Cl)cc1)c1cccc(N2C(=O)C3C4CCC(C4)C3C2=O)c1 (configuration not stated) | u | -25% | 0% | u | 32µM* | -20%
CCO[C@H]1OC(C(=O)NC2CC2)=C[C@@H](C2CCCCC2)[C@@H]1CCCO | x | -22% | 15% | x | -19% | i
Cc1cc(O)c(C(=O)/C=C/c2cccc([N+](=O)[O-])c2)c(=O)o1 | 12%[46.1 µM] | -11% | 0% | u | 18µM* | i
CC(C)(C)C(=O)n1nc(-c2ccccc2)oc1=O | 8% | -10% | 32µM* | 9% | -13% | -12%
CC(NC(=O)/C=C/c1ccc(Br)cc1)c1ccccc1 (configuration not stated) | 15µM* | -6% | -3% | u | -17% | -20%
COc1ccc(-c2ccc(C#N)c(SCC(=O)NCc3ccco3)n2)cc1OC | u | -9%[7.34 µM] | 32µM* | u | -4% | -3%[7.34 µM]
COc1ccc(N2C(=O)CC(Sc3ncccc3C(=O)O)C2=O)cc1 (configuration not stated) | -1% | 0% | u | 5% | x | -13%
O=[N+]([O-])c1ccc(/C=C/c2ccc3cccc(O)c3n2)cc1 | x | x | -14% | x | 58% | x
Cc1nc2nc(SCC(=O)N(C)Cc3ccccc3)nn2c(C)c1Cc1ccccc1Cl | 6%[46.1 µM] | -1% | 5% | -8%[46.1 µM] | 0% | 3%
COc1cccc(CNS(=O)(=O)c2ccc3[nH]c4c(c3c2)CCCCC4)c1 | 11%[46.1 µM] | -17% | -4% | x | -11% | -9%
O=C(CCN1CCN(C(=O)c2ccccc2)CC1)c1ccc(Br)cc1 | -17%[46.1 µM] | 3% | 0.32µM* | u | -6% | -6%
CCCC(CCC)C(=O)Nc1ccc2c(c1)N(C(=O)CCN1CCN(C)CC1)c1ccccc1CC2 | -1% | -11% | -12% | 11µM* | -18% | -9%
O=C(Nc1cccc(S(=O)(=O)N2CCCCC2)c1)c1ccc(Cl)nc1 | x | x | x | x | 14µM* | x
Cc1[nH]n(-c2nc(-c3ccc(Cl)cc3)cs2)c(=O)c1N=Nc1ccc(O)cc1 | 11µM* | -15% | -3% | u | 7.9µM* | -15%
CCCC(=O)NC1CCCc2c1cnn2-c1ccc(C)c(C)c1 (configuration not stated) | x | x | -5% | x | 17% | x
CCOC(=O)/C=C/C(=O)Nc1cc(S(=O)(=O)Nc2ccc(OC)cc2)ccc1N1CCOCC1 | u | -32% | 32µM* | u | 32µM* | u
CCC1C(=O)NCCN1Cc1nc(-c2ccc(C)s2)oc1C (configuration not stated) | 27%[46.1 µM] | -21% | 40µM* | u | 4% | i
